The values below come from PubChem BioAssay (NCATS).

Results filed as inconclusive are left out. The source holds several records for some structures; these can differ, active in one and inactive in another. Active and inactive are the calls of the source. Calls follow the shape of the dose curve; as a rule, active = well fitted inhibition curve with a large enough effect; inconclusive = small, poorly fitted or top-dose-only effect; inactive = flat fitted curve, though single readings scatter.
% is scaled to controls: 0 for no effect and ±100 for the full control effect; potency is read from the fitted curve at half-maximal effect.

A short description of the assay: P-glycoprotein substrates identified in KB-8-5-11 adenocarcinoma cell line, qHTS therapeutic library screen (AID 1346987). Also: nearly all actives have a fitted effect of over 65% in size. To be noted: KB-8-5-11 (P-gp overexpressing) viability, CellTiter-Glo, 72 h; series mostly up to 44.5 µM; activity change, negative = cytotoxicity: at the top concentration. Summed up:
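In this qHTS, P-gp-rich KB-8-5-11 cells received library compounds across a concentration range. Viability was quantified by luminescence after 72 h at 37 degree C.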
For the molecule `C=CC(C)(C)c1[nH]c2cccc3c2c1C[C@@H]1[C@@H]3[C@@H](OC(C)=O)[C@H](C)CN1C`, the “activity change, negative = cytotoxicity” value is 1.73% (inactive). As to `CO[C@H]1[C@H](O)[C@H](O[C@H]2CC[C@]3(C)C4CC[C@]5(C)[C@H](C6=CC(=O)OC6)CC[C@]5(O)C4CC[C@@H]3C2)O[C@@H](C)[C@@H]1O` (stereo partly drawn), the Potency was 56.3 nM (active).

Turning to `C=C1[C@@H]2CC[C@@]3(C)[C@H](c4ccoc4)OC(=O)C[C@]13O[C@H]1CC(=O)C(C)(C)[C@H](C(OC(C)=O)C(=O)OC)[C@]12C` (stereo partly drawn), the “activity change, negative = cytotoxicity” value is 8.74% [at 17.3 µM] (inactive).

Take `CC[C@H]1CN2CC[C@H]1C[C@H]2[C@H](O)c1ccnc2ccc(OC)cc12`: the “activity change, negative = cytotoxicity” value was -7.42% (inactive). Regarding `N#CC(C#N)=Cc1cc(O)c(O)c(O)c1`, the “activity change, negative = cytotoxicity” value is -20.3% (inactive). As to `CC(C)[C@@H](CN1CC[C@@](C)(c2cccc(O)c2)[C@@H](C)C1)NC(=O)[C@H]1Cc2ccc(O)cc2CN1`, the “activity change, negative = cytotoxicity” value is 9.89% (inactive). In the case of `C=CCC1(C(C)CCC)C(=O)N=C(S)NC1=O` (stereo not drawn), the “activity change, negative = cytotoxicity” value is -4.48% (inactive). Take `CCN1C[C@]2(COC)[C@H](O)C[C@H](OC)[C@]34[C@@H]5C[C@]6(O)[C@H](OC(=O)c7ccccc7)[C@@H]5[C@@](O)([C@H]([C@H](OC)[C@H]23)[C@@H]14)[C@@H](O)[C@@H]6OC`: the outcome was inactive. Consider `OC1(c2ccc(Cl)cc2)c2ccccc2C2=NCCN21` (stereo not drawn), for which the “activity change, negative = cytotoxicity” value is -4.41% (inactive). On to `COC(=O)C1(C)CCC(=O)C2(C)c3c(O)cc(C(C)C)cc3C(O)C(OC(C)=O)C12` (stereo not drawn), for which the “activity change, negative = cytotoxicity” value was 5.72% [at 17.3 µM] (inactive).

Take `CCN1C[C@]2(OC(=O)c3ccccc3NC(C)=O)CC[C@H](OC)[C@@]34[C@@H]2C[C@@H]([C@@H]13)[C@@]1(O)C[C@H](OC)[C@H]2C[C@@H]4[C@]1(O)[C@H]2OC`: the “activity change, negative = cytotoxicity” value was 5.02% (inactive). For `C[C@@](O)(COc1ccc(C#N)cc1)C(=O)Nc1ccc(C#N)c(C(F)(F)F)c1`, the “activity change, negative = cytotoxicity” value was -4.82% (inactive). For the molecule `CN(C)CCc1c[nH]c2ccc(CN3CCN(C)S3(=O)=O)cc12`, the outcome was inactive. In the case of `CC(C)(O)[C@H]1O[C@H]2CC[C@@]3(C)[C@@](O)(CC[C@H]4Cc5c([nH]c6ccccc56)[C@@]43C)C2=CC1=O`, the “activity change, negative = cytotoxicity” value is -6.52% [at 17.3 µM] (inactive). Regarding `CN1[C@H]2C[C@H](OC(=O)[C@H](CO)c3ccccc3)C[C@@H]1[C@@H](O)C2`, the “activity change, negative = cytotoxicity” value was 2.69% (inactive). Regarding `C/C=C(\C)C(=O)OC1C(C)OC(OC2C(C)OC(OC3CCC4(C)C(=CCC5C4CCC4(C)C(C(C)OC6OC(COC7OC(CO)C(O)C(O)C7O)C(O)C(O)C6O)CCC54O)C3)CC2OC)C(O)C1OC` (stereo not drawn), the activity change, negative = cytotoxicity was 7.92% [at 9.29 µM] (inactive). With `C=CC(C)(O)CC/C=C(\C)C(=O)O[C@H]1[C@H](O)[C@@H](CO)O[C@@H](OC(=O)[C@]23CCC(C)(C)CC2C2=CCC4[C@@]5(C)CC[C@H](O[C@@H]6O[C@H](CO[C@@H]7OC[C@H](O)[C@H](O)[C@H]7O[C@@H]7OC[C@@H](O)[C@H](O)[C@H]7O)[C@@H](O)[C@H](O)[C@H]6O)C(C)(C)C5CC[C@@]4(C)[C@]2(C)CC3)[C@@H]1OC1OC(C)C(O[C@@H]2OC[C@@H](O)[C@H](O[C@@H]3OC[C@@H](O)[C@H](O)[C@H]3O)[C@H]2O)C(O)C1O` (stereo partly drawn), the activity change, negative = cytotoxicity is 3.69% [at 9.29 µM] (inactive). With `COC1C(O)C(C)OC(OC2C(CO)O[C@@H](O[C@@H]3CC4CCC5C(CC[C@]6(C)[C@@H](C7=CC(=O)OC7)CC[C@]56O)[C@@]4(C)[C@H](O)C3)C(O)C2O)C1O` (stereo partly drawn), the Potency was 544 nM (active).

For `COC1CC(OC2CCC3(C)C(CCC4C3CCC3(C)C(C5=CC(=O)OC5)C(OC(C)=O)CC43O)C2)OC(C)C1OC1OC(CO)C(O)C(O)C1O` (stereo not drawn), the Potency is 685 nM (active). Regarding `[O]=[Cr](=[O])([OH])[O][Cr](=[O])(=[O])[OH]`, the Potency was 23.1 µM (active) and inactive. Regarding `CN1CCCC1CCOC(c1cc2nccc(C(=O)O)c2[nH]1)c1ccccc1Cl` (stereo not drawn), the molecule was classed as inactive. For the molecule `C[C@]12CC[C@H]3[C@@H]([C@H](O)CC4=CC(=O)CC[C@@]43C)[C@@H]1CC[C@@H]2O`, the “activity change, negative = cytotoxicity” value is -6.77% (inactive).

Turning to `Cc1cccc(NC(=O)N[C@@H]2N=C(c3ccccc3)c3ccccc3N(C)C2=O)c1`, the “activity change, negative = cytotoxicity” value was -6.54% (inactive). In the case of `COC1CC(OC2CCC3(C=O)C(CCC4C3CCC3(C)C(C5=CC(=O)OC5)CCC43O)C2)OC(C)C1OC1OC(CO)C(O)C(O)C1O` (stereo not drawn), the Potency is 172 nM (active). In the case of `CC(C)C1(OO)C=C2C(=O)CC3C(C)(C(=O)O)CCCC3(C)C2CC1` (stereo not drawn), the “activity change, negative = cytotoxicity” value was 6.94% (inactive). As to `COC1C(O)C(OC2CCC3(C=O)C(CCC4C3CCC3(C)C(C5=CC(=O)OC5)CCC43O)C2)OC(C)C1OC1OC(CO)C(O)C(O)C1O` (stereo not drawn), the Potency was 432 nM (active). Turning to `CN(C(=O)Cc1ccccc1)C(CN1CCCC1)c1ccccc1` (stereo not drawn), the “activity change, negative = cytotoxicity” value was -10.6% (inactive).

As to `Clc1ccc(N2C[C@H]3CC[C@@H](C2)N3)nn1`, the “activity change, negative = cytotoxicity” value was 9.18% (inactive).

`COC(=O)[C@@]12C(=O)C(C)C(=O)[C@]1(C)C(C)=C[C@H]1[C@]3(C=O)CC[C@H](OC(C)=O)C(C)(C)[C@H]3CC[C@@]12C` (stereo partly drawn): the “activity change, negative = cytotoxicity” value was -4.84% [at 17.3 µM] (inactive). As to `Clc1ccc(OCC2=NCCN2)cc1Cl`, the “activity change, negative = cytotoxicity” value was 6.64% (inactive). On to `O=C(N1CCOCC1)N1CCN(c2ccc(Cl)cc2)CC1`, for which the “activity change, negative = cytotoxicity” value was -3.69% (inactive). As to `CCCCCl`, the “activity change, negative = cytotoxicity” value was -10.3% (inactive).

Consider `CC12CCC3C(CCC4(O)CC(O)CCC34C=O)C1(O)CCC2C1=CC(=O)OC1` (stereo not drawn), for which the Potency was 651 nM (active). Turning to `CCC(C)(OC(C)=O)C(=O)O[C@H]1[C@H](OC(C)=O)C[C@@H]2[C@@](C)([C@@H]3C[C@H]4C=CO[C@H]4O3)[C@H](C)C[C@H](OC(C)=O)[C@@]2(COC(C)=O)[C@@]12CO2` (stereo partly drawn), the “activity change, negative = cytotoxicity” value is 2.17% [at 17.3 µM] (inactive). Consider `Cc1cc(C(=O)CN2CCCC2)c(C)n1-c1ccc(F)cc1`, for which the Potency entry is “inactive”. As for `CC[C@H]1CN2CC[C@H]1C[C@@H]2[C@@H](O)c1ccnc2ccc(OC)cc12`, the “activity change, negative = cytotoxicity” value was -6.53% (inactive). As for `CC(=O)OC1CC(O)C(C)(C)C2CC(OC(C)=O)C3(C)C(CCC4(C)C(c5ccoc5)C(=O)C5OC543)C12C` (stereo not drawn), the “activity change, negative = cytotoxicity” value was -12.7% [at 17.3 µM] (inactive). For `CC(=O)O[C@H]1C[C@@H](OC(C)=O)C(C)(C)C2C[C@@H](O)[C@]3(C)C(CC[C@@]4(C)[C@H](C5=CC(=O)OC5O)C[C@H]5O[C@]543)[C@]21C` (stereo partly drawn), the “outcome” value is “inactive [at 17.3 µM]”.
